Reference: PubChem BioAssay (NCATS)
Inconclusive results are not listed. Active and inactive are the calls of the source. Unless noted, calls come from the whole dose curve; as a rule, active = well fitted curve in the direction sought with a large enough effect; inconclusive = small, poorly fitted or top-dose-only effect, or another doubt; inactive = no such curve, though single readings can be large; an effect the other way counts as inactive or inconclusive.

What was measured:
[1] = AP1 Signaling Pathway (AID 357; active = well fitted curve in either direction with a large enough effect, not every such curve was filed as active;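 note: ME-180 reporter cells stimulated with EGF at its EC50 level; % is set by controls: 0 for no effect and ±100 for the full control effect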); conditions: ME-180 AP-1-bla reporter, EGF-induced, beta-lactamase ratio, 5 h; at 7.69 µM (top of the series) unless noted
Procedure, shortened: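 First, ME-180 AP-1-bla cells were cultured overnight at 37 °C in low-serum Opti-MEM. Next, titrated compounds with EC50 EGF were incubated 5 hours. Finally, CCF4 was added for 2.5 hours and the 460/530 nm ratio recorded.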

[2] = NFAT Signaling Pathway (AID 444; active = well fitted curve in either direction with a large enough effect, not every such curve was filed as active;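 note: carbachol stimulus at about its EC50 of 1 µM final; % is set by controls: 0 for no effect and ±100 for the full control effect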); conditions: Jurkat NFAT-bla M1, carbachol, beta-lactamase ratio, 5 h; at 7.69 µM (top of the series) unless noted
Procedure, shortened: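 Jurkat cells with NFAT-driven β-lactamase reporter and co-expressed M1 receptor, stimulated with carbachol (final 1 uM, ~EC50), compound titration, 5 h at 37 °C. CCF4 loaded 1 h at RT; 460/530 nm ratio gave %activity and AC50.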

[3] = Stat Signaling Pathway (AID 446; active = well fitted curve in either direction with a large enough effect, not every such curve was filed as active;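 note: ME-180 cervical cancer cells given 40 pM IL-6 alongside compound; SIE-controlled beta-lactamase reporter measured as 460/530 nm FRET emission ratio; % is set by controls: 0 for no effect and ±100 for the full control effect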); conditions: ME-180 SIE beta-lactamase reporter, IL-6 stimulated, 5 h; at 7.69 µM (top of the series) unless noted
Procedure, shortened: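 ME-180 SIE-bla cells; overnight plating; cpd + IL-6 40 pM, 5 h, 37 C; LiveBLAzer 2.5 h RT; 460/530 nm emission ratio. Normalized to 300 pM IL-6 and 125 nM JAK inhibitor controls.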

[4] = target: Glucocorticoid receptor (Homo sapiens) (UniProt P04150); experiment: GR-EFC Redistribution (AID 451; calls by dose curve; note: potency is the fitted concentration of half-maximal effect); conditions: CHO-K1 GR-EFC translocation, beta-gal luminescence, 2 h
Glucocorticoid receptor (Homo sapiens), sequence (P04150 whole entry, looked up, the tested form may be a part): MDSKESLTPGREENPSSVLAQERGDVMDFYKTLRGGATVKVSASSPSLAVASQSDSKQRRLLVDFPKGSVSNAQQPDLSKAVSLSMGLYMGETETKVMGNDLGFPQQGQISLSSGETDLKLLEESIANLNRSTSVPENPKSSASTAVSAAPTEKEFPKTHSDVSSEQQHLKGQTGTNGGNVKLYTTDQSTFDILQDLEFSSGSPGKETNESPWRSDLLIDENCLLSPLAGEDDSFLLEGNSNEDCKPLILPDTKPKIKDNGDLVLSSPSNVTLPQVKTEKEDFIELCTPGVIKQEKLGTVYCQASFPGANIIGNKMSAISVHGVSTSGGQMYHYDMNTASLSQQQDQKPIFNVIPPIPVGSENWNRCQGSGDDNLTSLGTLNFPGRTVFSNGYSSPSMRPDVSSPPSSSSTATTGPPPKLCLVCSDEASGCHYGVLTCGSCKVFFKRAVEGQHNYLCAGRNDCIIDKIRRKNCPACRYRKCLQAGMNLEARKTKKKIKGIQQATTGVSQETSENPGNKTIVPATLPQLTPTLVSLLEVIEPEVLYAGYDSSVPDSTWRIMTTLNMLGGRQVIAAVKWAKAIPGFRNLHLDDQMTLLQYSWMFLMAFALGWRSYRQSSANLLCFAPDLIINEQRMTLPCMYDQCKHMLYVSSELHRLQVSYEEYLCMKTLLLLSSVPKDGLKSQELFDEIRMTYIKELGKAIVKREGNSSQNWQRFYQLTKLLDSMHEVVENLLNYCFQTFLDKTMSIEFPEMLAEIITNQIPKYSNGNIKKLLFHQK
Procedure, shortened: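 CHO-K1 cells expressing nuclear EA and GR-ED fragments of b-gal; compounds titrated up to 46 uM final, 2 h at 37 C. GR nuclear translocation read as complemented b-gal luminescence after 1 h RT detection.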

[5] = target: Mitogen-activated protein kinase 10 (Mus musculus) (UniProt Q61831); experiment: JNK3 AlphaScreen Assay (AID 530; active = well fitted curve in either direction with a large enough effect, not every such curve was filed as active;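 note: kinase came from lysate of stimulated human HepG2 cells; signal reports phosphorylation of biotinylated GST-cJun 1-79 at Ser73 with 10 µM ATP; % is set by controls: 0 for no effect and ±100 for the full control effect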)
Procedure, shortened: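 qHTS format: compounds tested as titrations against IL-1beta/TNF-alpha-activated HepG2 lysate JNK3 with biotin-GST-cJun substrate and 10 uM ATP at room temperature. Loss of anti-phospho-cJun AlphaScreen signal indicates inhibition.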

[6] = target: 3',5'-cyclic-AMP phosphodiesterase 4B (Homo sapiens) (UniProt Q07343); experiment: qHTS Assay for Inhibitors of PDE-IV (AID 607; active = well fitted activation curve with a large enough effect in the main read-out, with a control signal flat, not every such curve was filed as active; note: % of control where 0% means no effect)
3',5'-cyclic-AMP phosphodiesterase 4B (Homo sapiens), sequence (Q07343 whole entry, looked up): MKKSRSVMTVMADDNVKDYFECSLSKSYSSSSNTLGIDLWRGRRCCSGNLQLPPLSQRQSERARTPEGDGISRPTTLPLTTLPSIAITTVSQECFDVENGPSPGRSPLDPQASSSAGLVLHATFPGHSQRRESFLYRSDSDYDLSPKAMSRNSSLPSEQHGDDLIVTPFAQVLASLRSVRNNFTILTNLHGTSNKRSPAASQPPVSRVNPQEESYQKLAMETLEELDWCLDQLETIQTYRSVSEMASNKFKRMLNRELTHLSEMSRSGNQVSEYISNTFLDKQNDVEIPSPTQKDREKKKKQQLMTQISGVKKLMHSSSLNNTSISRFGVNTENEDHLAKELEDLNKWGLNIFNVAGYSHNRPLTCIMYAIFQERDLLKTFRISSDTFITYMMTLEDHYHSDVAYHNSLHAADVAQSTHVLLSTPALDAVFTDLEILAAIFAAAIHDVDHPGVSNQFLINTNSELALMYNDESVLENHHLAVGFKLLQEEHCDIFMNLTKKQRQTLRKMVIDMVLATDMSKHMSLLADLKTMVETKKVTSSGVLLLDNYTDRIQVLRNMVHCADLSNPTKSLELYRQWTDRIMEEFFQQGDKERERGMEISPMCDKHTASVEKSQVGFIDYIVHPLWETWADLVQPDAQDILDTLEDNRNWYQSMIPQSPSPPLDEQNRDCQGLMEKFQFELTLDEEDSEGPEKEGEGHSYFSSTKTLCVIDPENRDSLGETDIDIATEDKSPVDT
Procedure, shortened: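 ACTOne HEK293 cells carry a modified cAMP-gated CNG channel and express endogenous PDE4; plated 1000 cells/well, compounds up to 22.9 uM final. Membrane-potential dye fluorescence (ex 535/em 590) was read; parental cells received 10 uM forskolin + 100 uM RO 20-1724.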

[7] = qHTS Assay for Lipid Storage Modulators (AID 1519; calls by dose curve); conditions: Drosophila S3 cells, BODIPY lipid droplet/cell ratio, laser cytometry, cells loaded with oleic acid; for activity change, negative = inhibition: at 57.5 µM (top of the series)
Procedure, shortened: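 Cells seeded at 5,000 per well were treated with compounds over a concentration series and loaded with oleic acid (400 uM, as added). Lipid droplet fluorescence (488 nm excitation, 500-530 nm channel) was read by laser-scanning cytometry and normalized to 20 uM Triacsin C.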

[8] = Primary qHTS for small molecule stabilizers of the endoplasmic reticulum resident proteome: Secreted ER Calcium Modulated Protein (SERCaMP) assay (AID 1508630); note: % is set by controls: 0 for no effect and ±100 for the full control effect
Procedure, shortened: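 GLuc-SERCaMP-expressing SH-SY5Y cells, pretreated 16 h with compound, are challenged with thapsigargin to empty ER calcium stores; after 4 h, coelenterazine is added directly to the medium and luminescence is imaged.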

[9] = target: Lysosomal acid glucosylceramidase (Homo sapiens) (UniProt P04062); experiment: Glucocerebrosidase-p2 (AID 348; in the data active = potency below about 10 µM; note: potency is the fitted concentration of half-maximal effect); conditions: purified GBA, blue fluorogenic substrate, 40 min
Lysosomal acid glucosylceramidase (Homo sapiens), sequence (P04062 whole entry, looked up): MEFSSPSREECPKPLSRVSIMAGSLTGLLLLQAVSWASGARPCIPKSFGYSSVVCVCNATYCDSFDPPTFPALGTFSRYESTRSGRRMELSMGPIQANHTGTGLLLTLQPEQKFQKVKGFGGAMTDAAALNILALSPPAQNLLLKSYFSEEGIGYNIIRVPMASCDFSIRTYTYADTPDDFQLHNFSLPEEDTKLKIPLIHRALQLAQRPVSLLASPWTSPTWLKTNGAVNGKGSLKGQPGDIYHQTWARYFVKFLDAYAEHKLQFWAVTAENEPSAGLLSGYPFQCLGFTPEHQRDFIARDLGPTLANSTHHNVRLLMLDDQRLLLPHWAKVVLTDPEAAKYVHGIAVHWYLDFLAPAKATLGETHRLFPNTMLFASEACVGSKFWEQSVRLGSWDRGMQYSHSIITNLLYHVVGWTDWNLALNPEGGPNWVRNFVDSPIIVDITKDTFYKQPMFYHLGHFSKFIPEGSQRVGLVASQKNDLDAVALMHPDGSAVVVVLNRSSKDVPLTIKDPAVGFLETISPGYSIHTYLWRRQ
Procedure, shortened: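 Compounds titrated from 0.6 nM upwards against 0.2 nM enzyme in pH 5.9 citric acid/KH2PO4, taurocholate, tween-20; blue fluorogenic substrate 80 uM, 40 min room temperature, stopped and read Ex 365/Em 440 for AC50.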

[10] = target: Cytochrome P450 1A2 (Homo sapiens) (UniProt P05177); experiment: p450-cyp1a2 (AID 410; calls by dose curve; note: potency is the fitted concentration of half-maximal effect)
Procedure, shortened: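 Human CYP1A2 (20nM) demethylated Luciferin-ME at its Km (100uM) in 100mM KPO4. After 10 min compound preincubation, NADPH regeneration ran the reaction 60 min at room temperature. Luciferin was read by luminescence, normalized to 57 uM furafylline.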

[11] = target: Glucocorticoid receptor (Homo sapiens) (UniProt P04150); experiment: GR-GFP Redistribution (AID 450;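 active = compounds whose dose series gives a full or clear partial fitted curve of increased nuclear translocation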; note: potency is the fitted concentration of half-maximal effect); conditions: U2OS GR-GFP nuclear translocation, laser cytometry, 2 h
[12] = target: Cytochrome P450 3A4 (Homo sapiens) (UniProt P08684); experiment: qHTS Assay for Activators of Cytochrome P450 3A4 (AID 885); note: nearly all actives have a fitted effect of over 65% in size
Cytochrome P450 3A4 (Homo sapiens), sequence (P08684 whole entry, looked up): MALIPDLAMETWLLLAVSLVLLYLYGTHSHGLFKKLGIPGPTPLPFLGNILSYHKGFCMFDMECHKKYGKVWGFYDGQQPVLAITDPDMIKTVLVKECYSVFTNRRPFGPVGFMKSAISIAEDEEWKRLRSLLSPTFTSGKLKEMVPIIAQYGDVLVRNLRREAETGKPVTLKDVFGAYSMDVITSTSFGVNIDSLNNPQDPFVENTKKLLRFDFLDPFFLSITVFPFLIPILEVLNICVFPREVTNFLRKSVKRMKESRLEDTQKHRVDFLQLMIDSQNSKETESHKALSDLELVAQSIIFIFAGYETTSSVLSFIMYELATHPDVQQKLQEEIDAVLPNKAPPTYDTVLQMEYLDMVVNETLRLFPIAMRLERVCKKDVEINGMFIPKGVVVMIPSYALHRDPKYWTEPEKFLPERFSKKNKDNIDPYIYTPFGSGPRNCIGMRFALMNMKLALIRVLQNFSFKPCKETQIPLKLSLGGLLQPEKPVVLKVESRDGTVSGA
Procedure, shortened: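 20nM CYP3A4 + 25uM Luciferin-PPXE (=KM), 200mM KPO4; cpd 10 min RT; NADPH regen, 60 min RT; stop w/ detection buffer, 20 min; luminescence. Normalized to 57 uM ketoconazole.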

[13] = target: Dual specificity protein kinase CLK4 (Homo sapiens) (UniProt Q9HAZ1); experiment: qHTS Assay for Inhibitors of CDC-like Kinase 4 (ADP-FP Assay) (AID 1795);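 note: recombinant human CLK4 phosphorylating RS repeat peptide at 1 µM ATP; % is set by controls: 0 for no effect and ±100 for the full control effect; nearly all actives have a fitted effect of over 60% in size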
Dual specificity protein kinase CLK4 (Homo sapiens), sequence (Q9HAZ1 whole entry, looked up): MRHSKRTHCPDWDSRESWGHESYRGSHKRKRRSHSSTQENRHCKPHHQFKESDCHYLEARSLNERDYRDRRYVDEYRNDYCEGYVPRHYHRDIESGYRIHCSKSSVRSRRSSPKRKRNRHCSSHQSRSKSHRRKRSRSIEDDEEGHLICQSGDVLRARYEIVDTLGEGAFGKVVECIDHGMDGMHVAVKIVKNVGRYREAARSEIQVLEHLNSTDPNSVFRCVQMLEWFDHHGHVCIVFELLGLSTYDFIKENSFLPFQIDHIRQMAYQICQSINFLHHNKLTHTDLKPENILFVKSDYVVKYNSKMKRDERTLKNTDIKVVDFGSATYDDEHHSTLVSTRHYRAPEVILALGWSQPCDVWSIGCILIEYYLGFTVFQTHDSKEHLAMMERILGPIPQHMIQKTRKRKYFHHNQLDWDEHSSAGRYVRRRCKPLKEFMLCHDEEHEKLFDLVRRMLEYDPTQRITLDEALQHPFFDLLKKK
Procedure, shortened: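 FP readout: Orange Transcreener ADP2 tracer (4 nM) plus ADP antibody, read after 30 min at room temperature. Kinase step: 6.25 nM Clk4, 100 uM RS peptide, 1 uM ATP, pH 7.5, 1 h.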

[14] = target: Ubiquitin carboxyl-terminal hydrolase 1 (Homo sapiens) (UniProt O94782); experiment: Inhibitors of USP1/UAF1: Pilot qHTS (AID 504865); note: nearly all actives have a fitted effect of over 35% in size; note: potency is the fitted concentration of half-maximal effect
Procedure, shortened: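 1nM USP1/UAF1 + cpd, 15 min RT; start w/ Ub-Rho 150nM final; kinetic FL 480/540 nm, 6 reads q60 s. Buffer 50mM HEPES pH 7.8, 0.5mM EDTA, 1mM TCEP, 0.01% Tween-20, 0.1 mg/ml BSA.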

[15] = target: Rap guanine nucleotide exchange factor 3 (Homo sapiens) (UniProt O95398); experiment: Confirmatory qHTS for antagonist of cAMP-regulated guanine nucleotide exchange factor 3 (EPAC1) (AID 1645880);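 note: plate controls were DMSO only for no effect and full effect of the ATA control for full effect; nearly all actives have a fitted effect of over 55% in size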
Rap guanine nucleotide exchange factor 3 (Homo sapiens), sequence (O95398 whole entry, looked up): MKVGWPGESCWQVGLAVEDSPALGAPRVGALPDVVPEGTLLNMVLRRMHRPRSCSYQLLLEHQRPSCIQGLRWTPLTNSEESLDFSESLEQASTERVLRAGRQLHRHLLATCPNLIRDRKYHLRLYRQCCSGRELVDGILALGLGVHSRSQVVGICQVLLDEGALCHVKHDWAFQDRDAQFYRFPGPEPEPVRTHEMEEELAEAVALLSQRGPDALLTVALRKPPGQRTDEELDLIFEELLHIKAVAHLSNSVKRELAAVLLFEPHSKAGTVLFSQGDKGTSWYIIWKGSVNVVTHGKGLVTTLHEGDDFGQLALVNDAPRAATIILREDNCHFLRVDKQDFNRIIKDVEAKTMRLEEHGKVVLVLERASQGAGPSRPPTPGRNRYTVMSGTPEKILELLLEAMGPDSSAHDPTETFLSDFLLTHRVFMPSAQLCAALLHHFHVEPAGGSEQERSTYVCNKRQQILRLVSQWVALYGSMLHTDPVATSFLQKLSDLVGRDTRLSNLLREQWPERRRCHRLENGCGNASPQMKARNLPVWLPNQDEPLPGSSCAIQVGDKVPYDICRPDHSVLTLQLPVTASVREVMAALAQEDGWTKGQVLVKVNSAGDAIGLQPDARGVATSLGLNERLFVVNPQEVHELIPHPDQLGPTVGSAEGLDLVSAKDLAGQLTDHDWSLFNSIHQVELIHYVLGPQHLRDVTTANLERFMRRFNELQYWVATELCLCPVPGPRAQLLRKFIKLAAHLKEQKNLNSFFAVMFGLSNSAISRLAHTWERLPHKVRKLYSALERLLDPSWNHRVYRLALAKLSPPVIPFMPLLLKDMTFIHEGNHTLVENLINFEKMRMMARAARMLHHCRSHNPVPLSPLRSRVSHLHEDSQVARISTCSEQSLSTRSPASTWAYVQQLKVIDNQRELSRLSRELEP
Procedure, shortened: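 Nucleotide exchange uses 100 nM EPAC1, 250 nM RAP1B-BODIPY-GDP and 50 uM GDP, with compounds in a concentration-titration series. After 5 min at room temperature, fluorescence (480 nm ex/540 nm em) is read every 5 min for 30 min. Data are normalized to control ATA and DMSO.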

[16] = target: Rap guanine nucleotide exchange factor 3 (Homo sapiens) (UniProt O95398); experiment: Confirmatory qHTS for agonist of cAMP-regulated guanine nucleotide exchange factor 3 (EPAC1) (AID 1645881);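 note: EPAC1 catalysed release of BODIPY-GDP from Rap1B seen as fluorescence loss; 100% = effect of cAMP agonist control; nearly all actives have a fitted effect of over 75% in size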
[17] = target: Rap guanine nucleotide exchange factor 4 (Homo sapiens) (UniProt Q8WZA2); experiment: Confirmatory qHTS for agonist of cAMP-regulated guanine nucleotide exchange factor 4 (EPAC2) (AID 1645884);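 note: nucleotide exchange releases bodipy-GDP from Rap1 and this lowers its fluorescence; % is set by controls: 0 for no effect and ±100 for the full control effect; nearly all actives have a fitted effect of over 65% in size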
Rap guanine nucleotide exchange factor 4 (Homo sapiens), sequence (Q8WZA2 whole entry, looked up): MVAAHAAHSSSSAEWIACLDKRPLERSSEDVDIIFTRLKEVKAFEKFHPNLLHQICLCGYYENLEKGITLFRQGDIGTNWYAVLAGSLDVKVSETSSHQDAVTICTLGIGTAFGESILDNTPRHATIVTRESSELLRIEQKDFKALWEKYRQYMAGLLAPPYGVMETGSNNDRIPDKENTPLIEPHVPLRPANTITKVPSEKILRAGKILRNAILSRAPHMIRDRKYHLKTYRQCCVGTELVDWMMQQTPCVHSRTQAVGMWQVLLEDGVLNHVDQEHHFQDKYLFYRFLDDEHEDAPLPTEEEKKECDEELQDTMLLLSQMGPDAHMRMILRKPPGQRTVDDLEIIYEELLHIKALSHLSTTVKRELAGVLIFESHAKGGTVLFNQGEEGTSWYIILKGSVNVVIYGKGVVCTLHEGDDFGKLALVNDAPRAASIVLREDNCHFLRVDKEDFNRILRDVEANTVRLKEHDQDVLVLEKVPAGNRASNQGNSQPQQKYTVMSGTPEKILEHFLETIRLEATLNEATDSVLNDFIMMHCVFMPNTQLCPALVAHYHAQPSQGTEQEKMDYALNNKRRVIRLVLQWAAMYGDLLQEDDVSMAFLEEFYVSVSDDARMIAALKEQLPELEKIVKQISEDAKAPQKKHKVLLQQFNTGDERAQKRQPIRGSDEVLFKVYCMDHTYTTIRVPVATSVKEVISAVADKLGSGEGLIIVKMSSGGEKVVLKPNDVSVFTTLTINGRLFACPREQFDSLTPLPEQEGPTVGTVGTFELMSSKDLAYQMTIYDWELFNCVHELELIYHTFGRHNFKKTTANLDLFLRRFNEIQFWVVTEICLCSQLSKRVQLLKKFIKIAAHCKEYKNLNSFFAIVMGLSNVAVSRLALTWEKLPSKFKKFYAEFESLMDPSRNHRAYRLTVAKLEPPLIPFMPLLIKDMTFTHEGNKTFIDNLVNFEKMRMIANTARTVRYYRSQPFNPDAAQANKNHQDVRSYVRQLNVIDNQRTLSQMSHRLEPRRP

[18] = target: Rap guanine nucleotide exchange factor 4 (Homo sapiens) (UniProt Q8WZA2); experiment: Confirmatory qHTS for antagonist of cAMP-regulated guanine nucleotide exchange factor 4 (EPAC2) (AID 1645885); note: % is set by controls: 0 for no effect and ±100 for the full control effect; nearly all actives have a fitted effect of over 25% in size
[19] = Confirmation and Secondary Assay for Modulators of Hemoglobin Beta Chain Splicing at IVS2 654 locus (AID 910);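 note: HeLa cells stably carrying EGFP split by mutant beta-globin IVS2-654 intron; % of control where 0% means no effect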
Procedure, shortened: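 HeLa cells stably expressing EGFP interrupted by β-globin IVS2-654 intron, seeded overnight in Opti-MEM/2% FCS, then treated 2 days at 37 °C. Restored splicing read as total peak GFP intensity per well by laser scanning cytometry (488 nm excitation, 500–520 nm emission); 500 nM antisense PNA as control.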

[20] = Confirmation and Secondary Assay for Modulators of Hemoglobin Beta Chain Splicing at IVS2 705 locus (AID 930);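 note: HeLa cells stably expressing the EGFP-705 splicing reporter; GFP fluorescence per well restored by corrected splicing of the IVS2-705 intron in EGFP; % of control where 0% means no effect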
Procedure, shortened: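 Assay measures total GFP intensity per well in HeLa EGFP-705 cells after 2 days with compound; mis-splicing normally truncates EGFP, so fluorescence indicates corrected splicing.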

[21] = measured here: cell count channel max response
[22] = measured here: lipid channel max response

O=C(c1ccco1)N1CCC[C@@]2(CCN(c3ccccn3)C2)C1
22.6%: max response [7, 21]
30%: max response [7, 22]
inactive: activity change, negative = inhibition [1] 4.46% | activity change, negative = inhibition [2] -3.78% | activity, negative = inhibition [3] -0.822% | Potency [4] > 46 µM | Potency [5] | Potency [6] | activity change, negative = inhibition [7] 4.34% | outcome [8]

COc1ccc(CNc2ncnc3ccc(-c4c(C)noc4C)cc23)c(OC)c1
active: Potency [10] 15.8 µM
inactive: Potency [9] > 11.4 µM | Potency [11] > 46 µM | Potency [4] > 46 µM | Potency [5] | Potency [12] | Potency [13] | Potency [14] | outcome [8] | Potency [15] | Potency [16] | Potency [17] | Potency [18]

O=c1c(-c2cc(F)cc(F)c2)nc2cncnc2n1Cc1ccccc1Cl
inactive: Potency [9] > 11.4 µM | activity change, negative = inhibition [1] 5.85% | activity change, negative = inhibition [2] -19.2% | activity, negative = inhibition [3] -6.37% | Potency [11] > 9.22 µM | Potency [4] > 46 µM | Potency [5] | Potency [6] | Potency [12] | Potency [14] | outcome [8] | Potency [15] | Potency [16] | Potency [17] | Potency [18]
active: Potency [10] 5.01 µM

CN(C)c1ncc2nc(-c3ccc(F)cc3)c(=O)n(-c3ccccc3)c2n1
inactive: Potency [9] > 11.4 µM | activity change, negative = inhibition [1] -8.28% | activity change, negative = inhibition [2] 20.7% | activity, negative = inhibition [3] 28.3% | Potency [11] > 9.22 µM | Potency [4] > 46 µM | Potency [5] | Potency [13] | Potency [14] | outcome [8] | Potency [15] | Potency [16] | Potency [17] | Potency [18]

COc1cccc(Nc2ncc3nc(-c4cn(C)c5ccccc45)c(=O)n(C[C@H]4CCCO4)c3n2)c1
inactive: Potency [9] > 11.4 µM | activity change, negative = inhibition [1] -25.8% | activity change, negative = inhibition [2] -1.76% | activity, negative = inhibition [3] 8.32% | Potency [11] > 9.22 µM | Potency [4] > 46 µM | Potency [5] | Potency [6] | outcome [8] | Potency [15] | Potency [16] | Potency [17] | Potency [18]

COc1cc(C)c2c(c1C=O)Oc1c(c(C)c(O)c3c1C(O)OC3=O)OC2=O (centres undefined)
active: Potency [14] 56.2 µM
inactive: Potency [12] | Potency [19] | outcome [20] | activity change, negative = inhibition [7] 4.32% | outcome [8]
5.41%: max response [7, 21]
11.3%: max response [7, 22]
